# mHTT-CaM PPI inh = mHTT-calmodulin interaction abrogation; inhibition, % at 15 µM; P42858; AlphaScreen His-mHTT/GST-CaM binding, luminescence; 190,000 tested, 3.6% active;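 also: 0% = both proteins with DMSO and 100% = one protein alone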
# Target sequence (P42858 whole entry, looked up, stated change not applied): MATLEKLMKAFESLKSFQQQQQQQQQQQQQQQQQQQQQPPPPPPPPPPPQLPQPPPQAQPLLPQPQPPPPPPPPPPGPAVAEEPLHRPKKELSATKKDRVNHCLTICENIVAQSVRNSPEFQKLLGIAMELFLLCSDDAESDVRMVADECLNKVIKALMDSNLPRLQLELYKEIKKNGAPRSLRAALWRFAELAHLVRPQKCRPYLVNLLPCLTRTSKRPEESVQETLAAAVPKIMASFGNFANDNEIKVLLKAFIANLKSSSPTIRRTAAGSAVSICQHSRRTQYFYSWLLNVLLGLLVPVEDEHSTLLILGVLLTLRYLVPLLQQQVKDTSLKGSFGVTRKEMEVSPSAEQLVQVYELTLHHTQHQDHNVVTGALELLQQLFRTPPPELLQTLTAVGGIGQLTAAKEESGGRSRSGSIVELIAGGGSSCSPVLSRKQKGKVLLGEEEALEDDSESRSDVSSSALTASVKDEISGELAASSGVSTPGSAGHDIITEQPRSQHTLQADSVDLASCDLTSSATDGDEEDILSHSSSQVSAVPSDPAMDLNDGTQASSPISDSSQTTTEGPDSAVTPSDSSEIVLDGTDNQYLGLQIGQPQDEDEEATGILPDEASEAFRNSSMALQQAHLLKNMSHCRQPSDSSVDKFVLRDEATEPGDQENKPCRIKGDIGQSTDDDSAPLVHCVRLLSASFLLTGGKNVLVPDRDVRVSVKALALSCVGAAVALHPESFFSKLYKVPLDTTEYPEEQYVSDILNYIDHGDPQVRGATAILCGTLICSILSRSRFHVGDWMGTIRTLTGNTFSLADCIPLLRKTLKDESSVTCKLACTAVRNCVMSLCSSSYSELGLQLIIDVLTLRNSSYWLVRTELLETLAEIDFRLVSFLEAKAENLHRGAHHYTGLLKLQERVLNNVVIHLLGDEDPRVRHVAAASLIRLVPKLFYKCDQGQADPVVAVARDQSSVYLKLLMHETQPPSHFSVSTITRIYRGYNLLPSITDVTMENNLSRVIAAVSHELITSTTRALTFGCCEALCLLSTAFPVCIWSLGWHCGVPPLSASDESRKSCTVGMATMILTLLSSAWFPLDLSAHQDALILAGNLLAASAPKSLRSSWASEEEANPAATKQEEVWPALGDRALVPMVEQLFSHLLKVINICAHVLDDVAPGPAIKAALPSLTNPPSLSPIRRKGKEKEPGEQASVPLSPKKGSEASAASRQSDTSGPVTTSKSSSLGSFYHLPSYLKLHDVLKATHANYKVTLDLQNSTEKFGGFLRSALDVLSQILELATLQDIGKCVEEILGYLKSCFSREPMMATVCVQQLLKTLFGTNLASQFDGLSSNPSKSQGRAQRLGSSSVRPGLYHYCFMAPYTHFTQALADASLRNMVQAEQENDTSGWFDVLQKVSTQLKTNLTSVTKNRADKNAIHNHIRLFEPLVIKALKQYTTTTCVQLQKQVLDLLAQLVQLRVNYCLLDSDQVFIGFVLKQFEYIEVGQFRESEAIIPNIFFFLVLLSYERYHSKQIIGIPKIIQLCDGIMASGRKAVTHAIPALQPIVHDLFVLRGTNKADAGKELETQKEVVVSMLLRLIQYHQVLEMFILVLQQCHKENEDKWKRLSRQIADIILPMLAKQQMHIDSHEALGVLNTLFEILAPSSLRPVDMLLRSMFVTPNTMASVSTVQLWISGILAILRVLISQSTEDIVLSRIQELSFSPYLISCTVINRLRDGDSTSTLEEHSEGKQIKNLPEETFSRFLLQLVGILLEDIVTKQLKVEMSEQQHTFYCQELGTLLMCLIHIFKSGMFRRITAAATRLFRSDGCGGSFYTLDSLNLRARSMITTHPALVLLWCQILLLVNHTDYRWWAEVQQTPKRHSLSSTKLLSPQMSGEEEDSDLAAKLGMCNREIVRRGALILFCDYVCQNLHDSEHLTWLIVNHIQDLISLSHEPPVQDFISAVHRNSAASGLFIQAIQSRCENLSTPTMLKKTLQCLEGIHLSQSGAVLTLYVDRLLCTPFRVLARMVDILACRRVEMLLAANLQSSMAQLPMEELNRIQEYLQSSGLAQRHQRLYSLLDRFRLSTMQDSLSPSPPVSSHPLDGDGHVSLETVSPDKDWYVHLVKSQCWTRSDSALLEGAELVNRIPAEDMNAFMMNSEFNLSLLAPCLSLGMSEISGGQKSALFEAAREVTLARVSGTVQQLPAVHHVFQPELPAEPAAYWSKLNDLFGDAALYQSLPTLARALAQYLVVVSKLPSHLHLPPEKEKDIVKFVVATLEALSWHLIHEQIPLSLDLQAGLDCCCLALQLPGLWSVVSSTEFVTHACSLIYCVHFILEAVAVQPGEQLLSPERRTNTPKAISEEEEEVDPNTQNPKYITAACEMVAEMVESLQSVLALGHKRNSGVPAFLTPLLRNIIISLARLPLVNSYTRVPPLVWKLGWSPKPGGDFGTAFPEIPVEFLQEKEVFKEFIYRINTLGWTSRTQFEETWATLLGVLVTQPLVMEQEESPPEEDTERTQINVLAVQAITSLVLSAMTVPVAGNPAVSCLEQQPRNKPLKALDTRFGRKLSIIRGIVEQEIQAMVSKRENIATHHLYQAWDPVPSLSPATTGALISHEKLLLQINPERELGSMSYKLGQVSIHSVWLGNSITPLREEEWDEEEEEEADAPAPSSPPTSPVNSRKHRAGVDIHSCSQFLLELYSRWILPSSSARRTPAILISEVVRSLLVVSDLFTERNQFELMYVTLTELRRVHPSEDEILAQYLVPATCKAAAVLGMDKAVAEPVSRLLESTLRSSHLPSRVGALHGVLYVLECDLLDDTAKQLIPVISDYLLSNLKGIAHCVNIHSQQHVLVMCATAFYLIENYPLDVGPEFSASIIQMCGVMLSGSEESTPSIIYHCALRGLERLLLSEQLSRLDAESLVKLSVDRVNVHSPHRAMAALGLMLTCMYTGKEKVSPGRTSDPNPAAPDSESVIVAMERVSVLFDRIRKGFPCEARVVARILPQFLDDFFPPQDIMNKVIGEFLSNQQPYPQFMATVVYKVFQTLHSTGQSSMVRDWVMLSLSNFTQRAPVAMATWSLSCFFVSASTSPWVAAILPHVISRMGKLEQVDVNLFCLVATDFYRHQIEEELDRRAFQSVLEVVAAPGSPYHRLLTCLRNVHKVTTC
# Pf apPOL inh = Pf-apPOL DNA polymerase inhibition; 210,000 tested, 0.25% active; Recombinant Pf-apPOL, molecular beacon fluorescence, 1.5 h; AID 1794808; inhibition, % at 10 µM
# An asterisk follows results filed as active; . = no result shown; ! = not confirmed by another sample. Compounds with a hit are over-represented: about 3.6% of the library has one in this group of screens. Rule as the data show it: active = inhibition above about 50%; inactive = the rest.
SMILES,mHTT-CaM PPI inh,Pf apPOL inh
O=[N+]([O-])c1cccc(C2Nc3ccccc3-c3nc4ccccc4n32)c1 (stereo not given),32.0,-29.8
CCCC1c2cccn2CCN1C(=O)Nc1cc(Cl)ccc1C (stereo not given),-1.9,1.7
O=C(NNC(=S)NC1CCCCC1)c1[nH]ncc1[N+](=O)[O-],61.0*,.
CC(=O)NCCc1csc(C2CCCN(C(=O)C3(c4ccccc4)CC3)C2)n1 (stereo not given),-5.0,-2.9
O=C1[C@H](Cc2ccccc2)NCCCC[C@H](c2ccco2)N1Cc1ccccc1,92.6*,1.9
Fc1ccccc1-c1nc(NCc2ccco2)c2ccccc2n1,5.2,-6.3
CSCCC(C(O)=C(C#N)c1nc2ccccc2[nH]1)N1C(=O)c2ccccc2C1=O (stereo not given),67.1*,-0.9
CCCCCSc1nnc2c(n1)OC(c1cccnc1)Nc1ccccc1-2 (stereo not given),6.0,-3.3
CC(C)N1CC2=C(OC(N)=C(C#N)C2c2cccs2)/C(=C/c2cccs2)C1 (stereo not given),65.8*,.
Cc1ccc(-c2c(C(=O)NCc3ccccc3)oc(=O)c3ccccc23)cc1,-5.0,3.4
O=C(Nc1ccccc1O)/C(=C1\Nc2ccc([N+](=O)[O-])cc2N1)[N+](=O)[O-],20.0,5.2
COc1cc(C(=O)Nc2nc(-c3ccc(Cl)cc3)cs2)cc(OC)c1OC,3.6,-1.0
Cc1ccnc2c([N+](=O)[O-])cccc12,-3.6,-2.5
ON=Cc1ccc(Cl)s1,.,6.7
O=C(CCSc1ccccc1)N1CCN(c2ccc(-c3ccccn3)nn2)CC1,100.0*,1.3
CCOc1ccc(C(O)=C2C(=O)C(=O)N(c3nnc(C)s3)C2c2ccc([N+](=O)[O-])cc2)cc1 (stereo not given),17.0,6.8
Cc1ccccc1OCC(=O)N1N=C(c2ccc(Cl)cc2)CC1(O)C(F)(F)F (stereo not given),96.0*,4.0
CCCC(=O)NC(c1ccco1)c1cc([N+](=O)[O-])c2cccnc2c1O (stereo not given),100.0*,4.9
Nc1ccc(-c2nc3ccccc3n2CCOc2ccccc2)cc1,37.0,11.4
CC(C)(C)OC(=O)COc1ccc2c(c1)OC(=Cc1cccs1)C2=O,-6.2,-0.2
COCCNC(=O)CN1C(=O)/C(=C/c2ccc(Cl)cc2)Sc2ccccc21,11.0,-5.1
COc1cc(N=c2oc3c(C)ncc(CO)c3cc2C(=O)Nc2ccccc2)cc(OC)c1,10.0,0.2
CCN1CCn2cc(C(=O)N3CCN(c4cccc(Cl)c4)CC3)nc2C1,52.7*,-5.0
COc1ccc(C(=O)N2CCC(OCc3nc(C4CC4)no3)CC2)cn1,-6.4,-5.3
CCCC(=O)Nc1n[nH]c(C)c1-c1ccc(OC)cc1,-1.0,-1.9
SMILES,mHTT-CaM PPI inh,Pf apPOL inh
O=C(CCc1ccccc1)NC(c1cccs1)c1cc(Cl)c2cccnc2c1O (stereo not given),31.0,-4.0
COc1ccccc1NC(=O)CSc1nc(-c2ccccc2)cn1-c1ccccc1OC,34.0,0.7
CC1=CC(=O)C=CC1=NC(=NS(=O)(=O)c1ccc(C)cc1)c1ccccc1,58.0*,-9.0
CC(=O)C1=C(O)C(=O)N(CCC(=O)O)C1c1ccc(Cl)cc1 (stereo not given),1.1,-4.2
O=C(COc1ccccc1[N+](=O)[O-])Nc1ccc(N2CCCC2)cc1,33.8,53.9*
CCN1CCN(C2CCN(C(=O)c3ccc(C)cc3)CC2)C1=O,-9.3,-4.9
CCOc1ccc(-c2n[nH]c(C)c2Oc2ccc(F)cc2)c(O)c1,26.3,-1.2
COc1cccc(N2C(=O)NC3CC2(C)Oc2ccccc23)c1 (stereo not given),88.0*,-3.8
COc1cc(/C=C2\SC(=N)NC2=O)ccc1Oc1ccc(C(F)(F)F)cc1[N+](=O)[O-],50.0*,-3.6
CC1=C(C#N)C(=O)NC(=O)/C1=C\c1ccc(-c2ccc(Cl)cc2Cl)o1,71.0*!,-3.7
COc1ccc(NCc2ccccn2)cc1,.,-5.2
c1coc(CNc2ncnc3c2sc2nc(N4CCOCC4)c4c(c23)CCCC4)c1,0.0,-0.9
CC(C)C(=O)NCCc1csc(C2CCN(C(=O)c3ccc(F)c(F)c3)CC2)n1,4.7,-0.3
C=CCN1C(=O)NC(=O)/C(=C/c2ccc(-c3ccc([N+](=O)[O-])cc3C)o2)C1=O,5.0,2.9
O=C(c1cc(-c2ccco2)[nH]n1)N1CCC(COCc2ccccc2)CC1,59.4*,-0.5
COc1ccc(-c2oc3ccc(OC)cc3c2C(=O)Nc2ccc(OC)cc2OC)cc1,-15.3,2.4
